# Laboratory results reported in PubChem BioAssay (Tox21).
# Values joined by “and” are separate entries in the source; they are usually repeats but may differ in a detail not shown here. Identical values can stand only once. Records with an inconclusive call do not appear. A call without a number means that no potency is given here. A structure can be active in one record and inactive in another. Active and inactive are the calls of the source. Unless noted, the call rests on the fitted dose curve; in most records, active means well fitted curve in the direction sought with a large enough effect in the repeat runs; inconclusive means weak or mixed curves; inactive means no such curve, though single readings can be large; an effect the other way counts as inactive or inconclusive.
# How the values were obtained:
# [1] = qHTS assay to identify small molecule antagonists of the estrogen related receptor (ERR) signaling pathway from Tox21 library - cell viability counter screen (AID 1224834); further: nearly all actives have a fitted effect of over 30% in size; further: potency means the concentration at half of the fitted maximal effect
# How it was run: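 Counter screen run in ERR cells (2,000 cells/well): cells pre-incubated 6 h, then treated with compounds for 17.5 h at 37 C. Fluorescence was read 30 min after CellTiter-Fluor addition.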
# [2] = biological target: Luciferin 4-monooxygenase (Photinus pyralis) (UniProt P08659); assay: qHTS assay to identify small molecule inhibitors of firefly luciferase (AID 1224835); further: nearly all actives have a fitted effect of over 25% in size; further: potency means the concentration at half of the fitted maximal effect
# Sequence of Luciferin 4-monooxygenase (Photinus pyralis) (P08659 whole entry, looked up): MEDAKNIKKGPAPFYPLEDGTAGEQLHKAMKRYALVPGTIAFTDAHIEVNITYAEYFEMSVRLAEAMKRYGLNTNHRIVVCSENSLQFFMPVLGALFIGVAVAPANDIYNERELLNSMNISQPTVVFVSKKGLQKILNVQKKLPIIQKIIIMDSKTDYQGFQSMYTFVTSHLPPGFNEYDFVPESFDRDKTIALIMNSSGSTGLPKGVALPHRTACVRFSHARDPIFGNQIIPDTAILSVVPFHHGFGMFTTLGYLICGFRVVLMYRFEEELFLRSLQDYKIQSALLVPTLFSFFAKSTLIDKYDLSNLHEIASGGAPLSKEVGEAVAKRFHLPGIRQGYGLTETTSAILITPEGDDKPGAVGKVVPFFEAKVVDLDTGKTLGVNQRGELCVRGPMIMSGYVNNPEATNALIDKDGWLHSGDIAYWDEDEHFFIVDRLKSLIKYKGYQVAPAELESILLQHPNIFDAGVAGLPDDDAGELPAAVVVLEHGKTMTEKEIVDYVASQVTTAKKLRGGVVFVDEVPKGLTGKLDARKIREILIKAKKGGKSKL
# How it was run: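 Quantitative HTS format; KM concentrations of both substrates. Purified P. pyralis FLuc activity quantified from luminescence images.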
# [3] = qHTS assay to identify small molecule agonists of the constitutive androstane receptor (CAR) signaling pathway - cell viability counter screen (AID 1224836); further: nearly all actives have a fitted effect of over 45% in size
# How it was run: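 Double-stable HepG2 hepatoma cells (hCAR plus CYP2B6-2.2kb) are treated for 23 h at 37 C with test compounds in 15-point concentration series. PK11195 at 0.75 uM final is co-added. Cell viability is quantified by CellTiter-Fluor.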
# [4] = qHTS assay to identify small molecule antagonists of the constitutive androstane receptor (CAR) signaling pathway - cell viability counter screen (AID 1224837); further: nearly all actives have a fitted effect of over 45% in size
# How it was run: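 CITCO at 50 nM final was added alongside compounds (15 concentrations) to double-stable hCAR/CYP2B6-2.2kb HepG2 cells. Following 23 hr at 37 C, cell viability was quantified by CellTiter-Fluor fluorescence intensity.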
# [5] = biological target: Nuclear receptor subfamily 1 group I member 3 (Homo sapiens) (UniProt Q14994); assay: qHTS assay to identify small molecule antagonists of the constitutive androstane receptor (CAR) signaling pathway (AID 1224838); further: nearly all actives have a fitted effect of over 40% in size; further: potency means the concentration at half of the fitted maximal effect
# Sequence of Nuclear receptor subfamily 1 group I member 3 (Homo sapiens) (Q14994 whole entry, looked up): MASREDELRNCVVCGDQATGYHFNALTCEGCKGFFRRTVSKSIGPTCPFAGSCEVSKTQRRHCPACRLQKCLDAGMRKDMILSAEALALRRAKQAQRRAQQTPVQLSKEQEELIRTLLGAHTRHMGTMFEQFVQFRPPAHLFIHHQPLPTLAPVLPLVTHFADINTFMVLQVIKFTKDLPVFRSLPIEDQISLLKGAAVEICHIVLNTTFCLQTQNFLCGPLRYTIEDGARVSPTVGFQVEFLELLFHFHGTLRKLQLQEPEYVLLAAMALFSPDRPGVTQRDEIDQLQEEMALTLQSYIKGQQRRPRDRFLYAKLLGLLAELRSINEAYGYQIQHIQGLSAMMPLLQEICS
# How it was run: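 Inhibition of CITCO-driven (50 nM final) CYP2B6 reporter expression is measured in HepG2 cells stably carrying hCAR. Fifteen compound concentrations are applied for 24 h at 37 C, followed by luciferase luminescence.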
# [6] = biological target: Nuclear receptor subfamily 1 group I member 3 (Homo sapiens) (UniProt Q14994); assay: qHTS assay to identify small molecule agonists of the constitutive androstane receptor (CAR) signaling pathway (AID 1224839); further: nearly all actives have a fitted effect of over 15% in size
# How it was run: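 Readout: firefly luciferase luminescence via ONE-Glo. System: HepG2 double-stable for hCAR and CYP2B6-2.2kb. Conditions: 15-point compound titration, PK11195 at 0.75 uM final, 24 h incubation.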
# [7] = qHTS assay to identify small molecule antagonists of the estrogen related receptor signaling pathway with the pleiotropic PPARgamma coactivator (PGC) from Tox21 10K library - cell viability counter screen (AID 1224840; active means well fitted cell-killing curve with a large enough effect in the repeat runs, not every such curve was filed as active; further: nearly all actives have a fitted effect of over 40% in size)
# How it was run: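 Readout: fluorescence intensity from CellTiter-Fluor after 30 min at 37 C/5% CO2. Preceded by 17.5 h treatment of PGC/ERR cells with DMSO-dissolved compounds, added 6 h post-seeding.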
# [8] = biological target: Thyrotropin receptor (Homo sapiens) (UniProt P16473); assay: qHTS assay to identify small molecule agonists of the thyroid stimulating hormone receptor (TSHR) signaling pathway (AID 1224843; calls by dose curve; further: nearly all actives have a fitted effect of over 45% in size)
# Sequence of Thyrotropin receptor (Homo sapiens) (P16473 whole entry, looked up): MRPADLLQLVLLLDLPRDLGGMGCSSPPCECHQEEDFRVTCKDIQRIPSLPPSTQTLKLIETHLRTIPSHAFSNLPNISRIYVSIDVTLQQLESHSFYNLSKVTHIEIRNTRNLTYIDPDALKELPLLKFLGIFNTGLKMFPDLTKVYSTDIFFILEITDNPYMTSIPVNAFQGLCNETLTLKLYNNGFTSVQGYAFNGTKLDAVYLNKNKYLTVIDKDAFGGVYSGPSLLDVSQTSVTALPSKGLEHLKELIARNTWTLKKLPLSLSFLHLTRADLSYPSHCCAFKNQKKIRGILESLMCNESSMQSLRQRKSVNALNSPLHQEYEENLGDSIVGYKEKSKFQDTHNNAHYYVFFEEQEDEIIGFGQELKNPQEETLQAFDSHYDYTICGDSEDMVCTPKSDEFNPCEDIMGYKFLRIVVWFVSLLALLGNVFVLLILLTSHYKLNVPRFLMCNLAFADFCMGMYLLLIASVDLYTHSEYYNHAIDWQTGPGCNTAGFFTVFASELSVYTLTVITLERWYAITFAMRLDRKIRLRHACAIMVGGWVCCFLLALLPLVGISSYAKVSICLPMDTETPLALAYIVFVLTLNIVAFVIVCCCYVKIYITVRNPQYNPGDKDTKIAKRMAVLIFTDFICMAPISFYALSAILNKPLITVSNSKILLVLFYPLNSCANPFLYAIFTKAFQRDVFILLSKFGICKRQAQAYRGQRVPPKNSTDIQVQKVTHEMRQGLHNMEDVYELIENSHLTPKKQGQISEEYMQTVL
# How it was run: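 Using 15 concentrations per compound in triplicate, cAMP production was monitored in TSHR-HEK293 cells after 30 min compound incubation at RT; HTRF reagents followed, with fluorescence intensity recorded after 1 h.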
# [9] = qHTS assay to identify small molecule agonists of the hypoxia (HIF-1) signaling pathway - cell viability counter screen (AID 1224844; calls by dose curve; further: nearly all actives have a fitted effect of over 50% in size)
# How it was run: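 In this counter screen, HRE-bla ME-180 cell viability after 17 hrs of compound exposure at 37C was read by CellTiter-Glo luminescence, multiplexed with the beta-lactamase reporter measurement.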
# [10] = qHTS assay to identify small molecule agonists of H2AX (AID 1224845; active means well fitted activation curve with a large enough effect in the signal ratio in the repeat runs, not every such curve was filed as active; the % refers to the signal ratio)
# How it was run: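 Wild-type CHO-K1 cells plated overnight, then exposed 3 hr at 37C to compounds at 15 concentrations (0.76% DMSO). Lysed, then HTRF anti-pH2AX(S139)-cryptate/anti-H2AX-d2 detection after 24 hr at room temperature; emissions 665 and 620 nm.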
# [11] = qHTS assay to identify small molecule agonists of H2AX - cell viability counter screen (AID 1224847; calls by dose curve; further: nearly all actives have a fitted effect of over 30% in size; further: potency means the concentration at half of the fitted maximal effect)
# How it was run: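 For this counter screen, overnight-attached CHO-K1 cells received test compounds (15 concentrations, 0.76% DMSO final); 3 hr later at 37C, CellTiter-Glo reagent was added and luminescence recorded after 30 min at room temperature.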
# [12] = qHTS RealTime-Glo MT Cell Viability Assay in HEK293 cells - 32 hour (AID 1224868); further: nearly all actives have a fitted effect of over 50% in size; further: potency means the concentration at half of the fitted maximal effect
# How it was run: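 Quantitative high-throughput screen of the Tox21 10K library in HEK293: cells and RealTime-Glo reagents plated together, compound added at 5 h, luminescence monitored through 40 h at 37 C.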
# [13] = A CellTox Green Cytotoxicity Assay to monitor cytotoxicity in HEK293 cells - 0 hour (AID 1224869); further: nearly all actives have a fitted effect of over 50% in size
# How it was run: (§1)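 Real-time, in one plate: 600 HEK293 cells/well with dead-cell DNA dye, pinned compound after 5 h, 37 C incubation over 40 h; viable cells give no appreciable fluorescence.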
# [14] = qHTS RealTime-Glo MT Cell Viability Assay in HepG2 cells - 40 hour (AID 1224870); further: nearly all actives have a fitted effect of over 50% in size
# How it was run: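 HepG2 cells mixed with RealTime-Glo MT reagents (NanoLuc plus cell-permeant prosubstrate) were seeded at 600 cells/well, incubated 5 h at 37 C/5% CO2, then pinned with compounds in DMSO; nonlytic luminescence tracked viability during 40 h treatment.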
# [15] = A CellTox Green Cytotoxicity Assay to monitor cytotoxicity in HEK293 cells - 40 hour (AID 1224871); further: nearly all actives have a fitted effect of over 45% in size; further: potency means the concentration at half of the fitted maximal effect
# How it was run: as §1
# [16] = qHTS assay to identify small molecule agonists of the estrogen related receptor signaling pathway with the pleiotropic PPARgamma coactivator (PGC) (AID 1224823)
# How it was run: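 Luminescence readout (One-Glo, 30 min RT) from PGC/ERR cell line treated 18 h at 37 C with pin-tool-delivered DMSO compound solutions; cells plated 6 h before dosing. Quantitative HTS format.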
# [17] = qHTS assay to identify small molecule agonists of the estrogen related receptor signaling pathway with the pleiotropic PPARgamma coactivator (PGC) from Tox21 10K library (AID 1224842); further: nearly all actives have a fitted effect of over 15% in size
# How it was run: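 PGC/ERR reporter cells (NTP line) were seeded 2,000 per well, rested 6 h at 37 C/5% CO2, then pin-dosed with compounds in DMSO for 18 h at 37 C; luciferase read by One-Glo luminescence after 30 min at room temperature.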
# [18] = qHTS assay to identify small molecule agonists of the estrogen related receptor (ERR) signaling pathway from Tox21 library (AID 1224849; calls by dose curve; further: nearly all actives have a fitted effect of over 15% in size); conditions: ERR reporter cell line, ONE-Glo luciferase, 18 h
# How it was run: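 Luciferase activity in ERR pathway reporter cells served as the agonist readout; exposure lasted 18 h at 37 C, with ONE-Glo detection after 30 min at room temperature.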
# [19] = qHTS RealTime-Glo MT Cell Viability Assay in HepG2 cells - 24 hour (AID 1224867); further: nearly all actives have a fitted effect of over 50% in size
# How it was run: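 Compound treatment began 5 h after plating HepG2 cells (600/well) with NanoLuc luciferase and prosubstrate. Plates stayed at 37 C for 40 h; luminescence was captured at six time points, 0 h through 40 h.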
SMILES,Potency [1],Potency [2],Potency [3],Potency [4],Potency [5],Potency [6],Potency [7],Potency [8],Potency [9],Potency [10],Potency [11],Potency [12],Potency [13],Potency [14],Potency [15],outcome [16],Potency [17],"activity change, positive = activation ([18]; at 42.5 µM (top of the series))","activity change, positive = activation ([18]; at 92.4 µM (top of the series))",Potency [19]
O=C1O[C@H]([C@@H](O)CO)C(O)=C1O,inactive,inactive,inactive,inactive,inactive,inactive,inactive,inactive,inactive,inactive,inactive,inactive,inactive,inactive,inactive,–,–,–,–,–
Nc1c2c(nc3ccccc13)CCCC2,–,inactive,inactive,inactive,54.5 µM (active) and 43.3 µM (active) and inactive,inactive,–,inactive,inactive,inactive,inactive,inactive,inactive,inactive,inactive,inactive,inactive,-6.1% (inactive),-44% (inactive) and -30.5% (inactive),–
CCCCCCc1ccc(O)cc1O,61.3 µM (active),inactive,inactive,inactive,inactive,inactive,–,inactive,inactive,inactive,113 µM (active) and 101 µM (active),21.9 µM (active) and 9.77 µM (active),inactive,inactive,49.1 µM (active) and 49 µM (active) and inactive,–,inactive,2.16% (inactive),-16.7% (inactive) and -6.89% (inactive),–
Nc1ccc(O)c([N+](=O)[O-])c1,–,79.6 µM (active),–,–,12.2 µM (active),–,–,–,inactive,–,inactive,–,inactive,inactive,–,inactive,–,–,60.3% (active),–
Cc1cccc(C)c1,inactive,inactive,inactive,inactive,inactive,inactive,–,inactive,inactive,inactive,inactive,inactive,inactive,inactive,inactive,–,inactive,–,-11.8% (inactive) and 5.13% (inactive),inactive
CCCCNC(=O)NS(=O)(=O)c1ccc(C)cc1,inactive,inactive,inactive,inactive,–,–,inactive,–,inactive,inactive,inactive,inactive,inactive,inactive,inactive,inactive,inactive,4.14% (inactive),-14.4% (inactive) and 0.897% (inactive),–
